For 40 molecules, growth results are on record in PubChem BioAssay (NCI).

Each structure is given as a SMILES string. Compounds without any hit were thinned out: in the full panel of roughly 83,000, 20% have a hit.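 Cells were grown in 96-well plates and exposed to the test compound at a single concentration for 48 hours; results are reported as percent growth, with values below 10 considered active.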 A number with no mark means an inactive call. Active and inactive are the calls of the source.

The assay concerns U251 CNS. Nature of the assay: NCI-60 one-dose screen, 48 h (100 = growth as untreated, 0 = no growth, -100 = all killed). The note with it: 10 µM unless noted. As for the experimental part: Growth inhibition of the U251 human tumor cell line is measured as a screen for anti-cancer activity. Cells are grown in 96 well plates and exposed to the test compound for 48 hours. Compounds are tested at a single concentration, which is 10^-5 M for most compounds. The reported endpoint is percent growth (GI% or GIPRCNT), where numbers from 0 - 100% represent growth inhibition, and numbers from -100% - 0 represent cell death. For example, a value of 40 represents 60% growth inhibition. A value of 0 means no net growth occurred over the course of the experiment. A value of -40 indicates 40% of cells at the beginning of the experiment died by the end of the experiment. A value of -100 means all cells are dead at the end of the experiment.
NCI-60 Human Tumor Cell Lines Screen was performed using the standard one-dose NCI protocol, which is described in more detail at https://dtp.cancer.gov/discovery_development/nci-60/default.htm.
Compounds with GIPRCNT values below 10 were considered active. Activity score was based on GIPRCNT using the following formula: […]
Score is 0 for GIPRCNT values of 100 or above, 50 for GIPRCNT values of 0, and 100 for GIPRCNT values of -100.
`O=C1Nc2ccccc2C12C=C(c1ccccc1)Nc1c2c(-c2ccccc2)nn1-c1ccccc1` (stereo not given): the growth was 41.6%.

On to `COc1ccc(-c2nc(C#N)c(NCC(c3ccco3)N3CCCC3)o2)cc1` (stereo not given), for which the growth was 35.7%.

For the molecule `O=c1nc(-c2ccccc2)c2cc(-c3ccc(N4CCCC4)nc3)ccc2[nH]1`, the growth is 67.5%.

In the case of `CCOC(=O)c1c(C)nc2c(c1N)CC(=O)N2CCc1ccccc1`, the growth was 31.8%.

Regarding `CC(=O)OCC1OC(OC2C(COC(C)=O)OC(OCCC[S-])C(OC(C)=O)C2OC(C)=O)C(OC(C)=O)C(OC(C)=O)C1OC(C)=O.[Au+].c1ccc(CN2[CH-]N(Cc3ccccc3)C(c3ccccc3)=C2c2ccccc2)cc1` (stereo not given), the growth is 5.17% (active).

In the case of `O=C(Nc1cccc(-c2cccc(F)c2)c1)C1CCN(Cc2cccc3cccnc23)CC1`, the growth was 44.4%.

Regarding `O=C(Nc1nc2ccc(C(F)(F)F)cc2s1)c1cc(Cl)ccc1O`, the growth is 8.44% (active).

For the molecule `C#Cc1ccccc1NC(=O)c1sc2nc3c(cc2c1N)CCCCC3`, the growth was 99%.

Consider `O=C(/C(=C/c1ccc([N+](=O)[O-])cc1)SCc1ccc(Cl)cc1)c1ccc(F)cc1`, for which the growth is -9.2% (active).

As to `COc1cc(C2=NN(C=O)C(c3cccc(Nc4ccnc5cc(C(F)(F)F)ccc45)c3)C2)cc(OC)c1OC` (stereo not given), the growth is 55.8%.

Consider `Nc1ccc(C(=O)Nc2cccc(C(=O)Nc3ccc4c(O)c(N=Nc5ccc(N=Nc6ccc(S(=O)(=O)O)cc6)cc5)c(S(=O)(=O)O)cc4c3)c2)cc1`, for which the growth was 107%.

Consider `COc1ccc(C2=NN(c3ccc(S(N)(=O)=O)cc3)C(c3ccc(Cl)cc3)C2)c(O)c1` (stereo not given), for which the growth is 57.7%.

On to `COc1ccc2cc(/C=C3\N=C(c4cc(OC)c(OC)c(OC)c4)OC3=O)c(OC)nc2c1`, for which the growth was 92.8%.

On to `CCOC(=O)c1c(-c2ccc(O)cc2)c(C#N)c2c(C#N)c(N)nn2c1N`, for which the growth was 63.3%.

In the case of `COC(=O)c1oc2c(C(=O)/C=C/c3ccc(OC)cc3)c(OCCCN3CCCCC3)ccc2c1C`, the growth was 12%.

Turning to `CC(C)(C#N)c1cc(F)cc(C(=O)Nc2cc(Nc3ncccc3-c3ncnc4nc[nH]c34)ccc2F)c1`, the growth is 40.7%.

On to `Cc1cc(C)cc(Nc2nccc(-c3c(-c4ccc(F)cc4)ncn3C3CCNCC3)n2)c1`, for which the growth is 13.1%.

Take `Nc1c(C(=O)Nc2ccccn2)sc2nc3c(cc12)CCCCC3`: the growth is 23.2%.

Take `Fc1ccc(N/N=C/c2ccc(-n3cccn3)cc2)cc1`: the growth was 103%.

As for `O=c1[nH]c(-c2cccc(F)c2)cc2cc(F)ccc12`, the growth was 21.6%.

Regarding `CC(=O)c1cc2c(N)c(C(=O)Nc3ccccn3)sc2nc1C`, the growth was 77.7%.

`O=c1[nH]nc(-c2ccccc2)c2sc(NC(=S)Nc3ccc(Cl)cc3)nc12`: the growth was 92.1%.

Consider `COc1ccc(-c2cc(-c3nnc(SCC(=O)Nc4ccc(C(C)=O)cc4)o3)c3ccccc3n2)cc1`, for which the growth was -68.6% (active).

On to `COc1cc(C2=NN(c3ccccc3)C(c3cccc(Nc4ccnc5cc(C(F)(F)F)ccc45)c3)C2)cc(OC)c1OC` (stereo not given), for which the growth was 95.5%.

`Cc1cc(C)c2nc(Nc3nc(C)c(C)c(=O)[nH]3)nc(C)c2c1`: the growth was 16.7%.

Consider `CC(=O)Oc1ccc(O)cc1`, for which the growth was 101%.

Take `C#C[C@@]1(O)[C@@H](CO)O[C@@H](n2cc(Cl)c3c(N)ccnc32)[C@@H]1O`: the growth was 16%.

Turning to `CC(=O)Oc1c2c(nc3c1c1ccccc1n3Cc1ccccc1)-c1ccccc1C2`, the growth was 78.7%.

As to `COC(=O)c1nc(-c2ccccc2)oc1S(=O)(=O)n1nc(-c2ccccc2)cc1N`, the growth is 97%.

`O=[N+]([O-])c1ccc(Oc2ccc(-c3ccccc3)cc2)cc1`: the growth is 88.5%.

With `O=[N+]([O-])c1cccc(CN(Cc2cccc([N+](=O)[O-])c2O)c2ccccc2)c1O`, the growth is 85.4%.

Take `CC(=O)Nc1ccc2c(c1)Cc1cc(F)ccc1-2`: the growth was 95.5%.

As for `S=C(Nc1ccccc1)c1ccccn1`, the growth is 95.2%.

Regarding `O=c1[nH]nc(-c2ccc(Br)cc2)c2sc(NC(=S)Nc3ccc(Cl)cc3)nc12`, the growth is 108%.

For `COc1cc(C2=N/C(=C\c3cc4ccccc4nc3Oc3ccccc3)C(=O)N2C(=N)N)cc(OC)c1OC`, the growth is 50.6%.

As to `CCC[S@](=O)c1ccc2nc(NC(=O)OC)[nH]c2c1`, the growth is 89.1%.

With `C/C(=N\NC(=O)c1ccncc1)c1ccc(N)cc1`, the growth was 97.7%.

With `Cn1c2ccccc2c2c(OC(=O)c3ccccc3)c3c(nc21)-c1ccccc1C3`, the growth is 107%.

For `COc1cc(/C=C/CO)cc(OC)c1O[C@@H]1O[C@H](CO)[C@@H](O)[C@H](O)[C@H]1O`, the growth was 96.1%.

Turning to `S=c1ssnc1-c1cc2ccccc2o1`, the growth is 91.5%.
